The results in this text go back to PubChem BioAssay AID651699 (Sanford-Burnham Center for Chemical Genomics, 2012).

Screen size: about 360,000 compounds; about 2,100 (0.58%) were called active. The entries come from a sample that favours actives as a whole. Unmarked numbers belong to inactive results. Rule as the data show it: active = inhibition above about 36%; inactive = the rest.

The inhibition is the drop in the measured response relative to a control, in per cent.

The assay deals with NEDD8-conjugating enzyme Ubc12 (Homo sapiens) + NEDD8-activating enzyme E1 regulatory subunit (Homo sapiens) (UniProt P61081+Q13564). As to the kind of experiment: NEDD8 transfer onto cullin, blockade – biochemical, TR-FRET, uHTS, NAE and Ubc12, primary screen (AID 651699). The note with it: TR-FRET cullin neddylation, at 25 µM, stronger effect = higher value. On the technique in general: TR-FRET usually uses a lanthanide donor and a delayed reading to cut background.
NEDD8-conjugating enzyme Ubc12 (Homo sapiens) + NEDD8-activating enzyme E1 regulatory subunit (Homo sapiens), sequence (P61081 whole entry, looked up): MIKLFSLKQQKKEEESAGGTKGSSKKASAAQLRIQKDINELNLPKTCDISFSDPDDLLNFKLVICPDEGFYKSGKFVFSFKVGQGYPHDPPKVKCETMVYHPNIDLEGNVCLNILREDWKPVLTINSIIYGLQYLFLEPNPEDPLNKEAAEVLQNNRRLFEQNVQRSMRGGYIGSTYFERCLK
NEDD8-conjugating enzyme Ubc12 (Homo sapiens) + NEDD8-activating enzyme E1 regulatory subunit (Homo sapiens), sequence (Q13564 whole entry, looked up): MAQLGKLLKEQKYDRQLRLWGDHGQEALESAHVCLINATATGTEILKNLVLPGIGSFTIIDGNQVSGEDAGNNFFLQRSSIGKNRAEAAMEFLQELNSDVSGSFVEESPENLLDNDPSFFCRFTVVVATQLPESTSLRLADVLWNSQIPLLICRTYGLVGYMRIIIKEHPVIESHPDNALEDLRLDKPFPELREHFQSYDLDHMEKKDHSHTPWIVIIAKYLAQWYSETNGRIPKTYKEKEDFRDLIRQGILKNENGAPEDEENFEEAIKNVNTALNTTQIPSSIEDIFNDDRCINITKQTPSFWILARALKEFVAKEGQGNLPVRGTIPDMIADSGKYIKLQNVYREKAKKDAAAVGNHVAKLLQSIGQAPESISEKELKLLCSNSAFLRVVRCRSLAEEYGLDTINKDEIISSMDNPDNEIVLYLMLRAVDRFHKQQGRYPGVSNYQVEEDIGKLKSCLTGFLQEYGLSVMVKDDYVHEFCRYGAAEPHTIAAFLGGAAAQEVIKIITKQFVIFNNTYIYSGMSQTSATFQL
Regarding `O=C1c2cccc3cccc(c23)N1CN1CCN(c2ccccn2)CC1`, the inhibition is 38.1% (active). For `CC1CCN(C(=O)CN(c2ccc(Oc3ccccc3)cc2)S(C)(=O)=O)CC1` the value was 0.77%; for `COc1ccccc1N1CCN(C(=O)C(=O)N/N=C/c2ccccc2F)CC1`, -4.11%; for `COCOCCn1cc(CN2CCS(=O)(=O)N(Cc3ccc(-c4ccc(OC)cc4)cc3)C(CC(C)C)C2=O)nn1` (configuration not stated), -8.33%. For `Cc1ccc(NC(=O)CN(C)C(=O)COC(=O)c2nccnc2N)cc1` the value was 57.4% (active); for `CC(C)c1ccc(/C=C/C(=O)NCCCN2CCOCC2)cc1`, 6.59%; for `Cc1ccc(C)c(NC(=O)COC(=O)CSc2ccccc2)c1`, 4.31%.

Take `COc1c(C(C)C)oc2cc3oc(=O)ccc3cc12`: the inhibition is 36.1%. Regarding `CCOC(=O)CSc1nc2c(c(=O)n(Cc3ccccc3Cl)c(=O)n2C)n1C`, the inhibition was -3.76%. With `Cc1ccc(S(=O)(=O)NCCc2nnc3ccc(SCc4cccnc4)nn23)cc1`, the inhibition is -3.01%. Consider `O=C(O)c1ccc2c(=O)n3c(nc2c1)/C(=C/c1ccc(OC(F)F)cc1OC(F)F)CC3`, for which the inhibition is 41% (active). For `Cc1ccc(C2=NN(C(=O)COc3ncnc4ccccc34)C(c3ccco3)C2)cc1` (configuration not stated) the value was -119%; for `O=C(CNC(=O)c1ccccc1Br)NNC(=O)c1cccs1`, 7.39%. `COCCNC(=O)c1ccc2nc(Cc3ccc(OC)c(OC)c3)oc2c1`: the inhibition is -5.61%. For `COc1ccc2oc(C(=O)OCC(=O)N(CC(C)C)c3c(N)n(Cc4ccccc4)c(=O)[nH]c3=O)c(C)c2c1`, the inhibition is 44.4% (active). For the molecule `C=CCn1c(COc2ccccc2C)nnc1SCC(=O)O`, the inhibition was -1.87%. For the molecule `Cc1noc(C)c1CCC(=O)O`, the inhibition was -7.17%. For `COc1ccc(-c2cc(C(=O)N(C)CC(=O)Nc3ccccc3Cl)c3ccccc3n2)cc1OC`, the inhibition is 46.6% (active). Turning to `COc1ccc([N+](=O)[O-])cc1NC(=O)COC(=O)/C=C/c1ccco1`, the inhibition was -34%. In the case of `COc1ccc(-n2cc(CN(C)Cc3n[nH]c(=O)[nH]3)c(-c3cccc(F)c3)n2)cc1`, the inhibition is 47.7% (active). For `O=C(N[C@H]1C/C=C\C(c2ccc(F)cc2)N(Cc2ccccc2)C(=O)C1)OCC1c2ccccc2-c2ccccc21` (some centres not stated), the inhibition is -23.7%. For the molecule `CS(=O)(=O)Nc1ccc(C2=NN(S(C)(=O)=O)C(c3cccs3)C2)cc1` (configuration not stated), the inhibition is 51.1% (active). `COc1ccc(Cl)cc1NC(=O)CN(C)C(=O)c1cn(-c2ccccc2)nc1-c1cccs1`: the inhibition was -140%. In the case of `O=C(O)C(F)(F)C(NCc1ccccc1)c1ccccc1` (configuration not stated) it was -2.55%; in that of `COc1ccccc1/C=C/C1=NC(=C\N(C)C)/C(=O)O1`, 54% (active). For `Oc1ccc(-c2[nH]ncc2-c2nc3ccccc3s2)c(O)c1` the value was -10.2%; for `CCN(CC(=O)NCc1cccs1)c1nnnn1-c1ccccc1`, 0.19%; for `CC(C(=O)NC1CCCC1)N1CCN(S(=O)(=O)c2ccccc2Cl)CC1` (configuration not stated), -0.01%.

Turning to `CCOc1ccc2[nH]c(=O)c(C(c3nnnn3CCOC)N3CCOCC3)cc2c1` (configuration not stated), the inhibition is 46% (active). On to `O=C(C1CC1)N1N=C(c2ccc(Br)cc2)CC1(O)C(F)(F)F` (configuration not stated), for which the inhibition is -17%.

`Cc1ccc(N/N=C2\COC(C)(C)CC2=O)cc1`: the inhibition is 0.52%. Consider `C[C@H](O)[C@@H]1C(=O)N2CCc3ccc(N4CCOCC4)cc3[C@@H]2C[C@@H]1N(C)C(=O)C(C)(C)C`, for which the inhibition is 22%. Take `OCC[C@H]1C[C@H](O)[C@@H](O)[C@]2(Cc3ccccc3CO2)O1`: the inhibition was -28.9%. Regarding `COC(=O)c1ccc2nc(-c3ccc(OC)c(OC)c3)c(Cc3ccccc3)n2c1`, the inhibition is 41.4% (active). In the case of `N#Cc1ccccc1CN1C(=O)S/C(=C/c2cccn2-c2cccc(C(=O)O)c2)C1=O` it was -29.6%; in that of `CC(=O)NS(=O)(=O)c1ccc(N/C(N)=N/c2nc(C)cc(C)n2)cc1`, -11.7%. For `C=CCCC(=O)Nc1nc(C)c(-c2csc(Nc3ccc(Cl)cc3)n2)s1`, the inhibition was -8.67%.

`COc1ccc(OC)c(C(C)NC(=S)Nc2ccc(S(=O)(=O)Nc3ncccn3)cc2)c1` (configuration not stated): the inhibition is 5.42%. In the case of `O=C(NCCCO)c1cc2c([nH]c3ccccc32)c(-c2ccc(F)cc2)n1` it was 44.3% (active).

In the case of `CC1=C(C(=O)OCC2CCCCC2)C(c2ccc(F)cc2)NC(=O)N1` (configuration not stated), the inhibition is 10.3%. In the case of `Cc1ccccc1NC(=O)COc1cccc2c1CCNC2=O` it was -9.32%; in that of `COCCn1c(C)cc(C(=O)CSc2nnc(C3CC3)n2C2CC2)c1C`, 2.64%. As for `CC(=O)Nc1nc(C)c(-c2csc(Nc3ccc(S(N)(=O)=O)cc3)n2)s1`, the inhibition is 77% (active). In the case of `Cn1c(=O)c(C(=O)Nc2ncccn2)c(O)c2ccccc21` it was 27.6%; in that of `COc1ccc(CN(CC(=O)NC2CCCC2)C(=O)CCC(=O)Nc2cc(C)on2)cc1`, 6.41%; in that of `C1=C(N2CCOCC2)/C(=C/c2nc3ccccc3[nH]2)CC1`, 43% (active). In the case of `Cc1cccc(CC(=O)Nc2c3c(nn2-c2cccc(Cl)c2)CS(=O)C3)c1` (configuration not stated) it was 4.67%; in that of `COc1ccc2c(c1OC)C(=O)N(c1ccc(O)cc1)C2`, 14.7%.

Take `CC(OC(=O)/C=C/c1ccccc1)C(=O)Nc1ccc(C(N)=O)cc1` (configuration not stated): the inhibition was 9.24%. For `Cc1nn2c(=O)cc(COC(=O)c3ccc(NC(=O)C(C)(C)C)cc3)nc2s1` the value was -2.19%; for `CCN(/N=C/c1ccc(N(C)C)cc1)c1nc2ccccc2[nH]1`, 47.9% (active); for `CCCCNc1nc2ccccc2nc1NS(=O)(=O)c1cccs1`, 19.1%.

As to `COc1cc2c(cc1NC(=O)COC(=O)/C=C/c1ccccc1)oc1ccccc12`, the inhibition was 29.1%. For the molecule `CC(C)c1ccc(CC(=O)N2CCC2(C)C(=O)NS(=O)(=O)c2ccc(C(C)(C)C)cc2)cc1` (configuration not stated), the inhibition is -0.27%.

Consider `O=C1N[C@H](Cc2c[nH]c3ccccc23)COC(=O)[C@H](Cc2ccc(F)cc2)C/C=C\C[C@H]1CC(=O)N(CCO)Cc1ccccc1`, for which the inhibition is -4.67%. For `COc1cc(F)c(C2=CC(=O)CC(C)(C)C2)cc1F` the value was -23.8%; for `CC(C)Cc1nc(N2CCOCC2)c(C#N)c2c1CCC2`, 44.8% (active). For `COc1ccc2nc(C)cc(Nc3cccc(C(=O)O)c3)c2c1` the value was -12.3%; for `O=c1cc(CO)oc(C(Nc2cccc(C(F)(F)F)c2)c2ccccn2)c1O` (configuration not stated), 0.9%; for `CCOc1cc(/C=N/NC(=O)c2cccc(S(=O)(=O)N3CCOCC3)c2)ccc1OCC(=O)N(C)C`, 6.83%.

Turning to `COc1cccc(C2c3[nH]c4ccccc4c3CCN2Cc2cccc(C)n2)c1` (configuration not stated), the inhibition is 48.7% (active).

`CCOC(=O)c1cnn(Cc2ccccc2Cl)c1N`: the inhibition is 4.25%.

Consider `COC(=O)c1ccc2nc(-c3ccc(F)cc3)c(Cc3ccc(C)cc3)n2c1`, for which the inhibition was 36.3%.

For the molecule `Cc1cc(C)c2[nH]c(=O)c(CN(Cc3ccccc3)C(=S)NCCCN(C)C)cc2c1`, the inhibition is 2.15%.

As to `O=C(OCCOCn1cc(Br)c(=O)[nH]c1=O)c1ccccc1`, the inhibition is 1.74%. With `CC1=CC(C)(C)N(C(=O)CSc2nnc(-c3ccccc3)o2)c2ccc(C)cc21`, the inhibition is -0.38%. With `Cn1c(=O)c(Sc2ccc(Cl)cc2)c(O)c2ccccc21`, the inhibition is -5.74%. For `N#Cc1ccc(/C=C2\CCn3c2nc2cc(C(=O)O)ccc2c3=O)cc1` the value was 63.7% (active); for `CCN(CC)C(=O)C1=C(C)N(Cc2ccc(C(C)(C)C)cc2)C(=O)C(CC(=O)NCc2cccc3ccccc23)C1` (configuration not stated), -9.92%.

As to `COc1ccc(-n2nc(C(=O)NCC(=O)N3CCN(c4ccccc4OC)CC3)c3ccccc3c2=O)c(OC)c1`, the inhibition was 6.66%. For `O=C(O)C1C2C=CC(C2)C1C(=O)NCc1ccccc1` (configuration not stated), the inhibition is -4.12%. In the case of `CCOc1ccc(Cl)cc1-c1cc(C(=O)NCc2cccs2)[nH]n1` it was -0.82%. Regarding `CC(NC(=O)CN1CCN(Cc2ccc(Cl)cc2)C1=O)c1ccc2c(c1)OCCO2` (configuration not stated), the inhibition was -6.96%. For `COc1cccc(C(=O)N/N=C(\C)c2cccc(NC(=O)c3ccc(F)cc3)c2)c1OC` the value was -8.13%. For `CC(C)CN(C(=O)COC(=O)c1ccc(Cl)c(N)c1)c1c(N)n(Cc2ccccc2)c(=O)[nH]c1=O` the value was 30.6%. For `CCOC(=O)c1cn(CC)c2cc(F)c(F)cc2c1=O` the value was 6.4%; for `CN(Cc1nc2ccccc2c(=O)[nH]1)Cc1cc(=O)oc2ccc3ccccc3c12`, 10.8%; for `CCN1CCCC1Cn1cnc2c([nH]c3cc(OC)ccc32)c1=O` (configuration not stated), 1.83%. As to `CCOc1ccc(/C=N\NC(=O)c2c(C)nc3cc(C)ccn23)cc1`, the inhibition is 2.94%. In the case of `O=C(NCc1cccnc1)Nc1cccc(NC(=O)NCc2cccnc2)c1F`, the inhibition was 2.41%. For the molecule `O=C(CSc1nnc(-c2ccncc2)n1C1CCCCC1)Nc1ccccc1`, the inhibition was -3.98%. For the molecule `O=C(OCc1ccccc1)N1CCC2CC1c1cc(N3CCN(S(=O)(=O)c4cc(Cl)cc(Cl)c4)CC3)ccc12` (configuration not stated), the inhibition is 19.3%. In the case of `CC(C)(C)OC(=O)C[C@@H]1C/C=C\C[C@@H](CC(=O)N[C@H](CO)Cc2ccccc2)C(=O)NCCOC1=O` it was -4.28%. In the case of `O=C1NC(c2ccncc2)Nc2sc3c(c21)CCCC3` (configuration not stated) it was 44.1% (active). In the case of `Cc1nn(-c2ccccc2)c(NC(=O)c2cccs2)c(-c2ccc(Cl)cc2)c1=O` it was 5.28%; in that of `CCOCCCNC(=O)C(NC(=O)c1ccccc1O)c1ccccc1` (configuration not stated), 46.5% (active). For `CC(CCO)Nc1nc2c([nH]1)c(=O)n(C)c(=O)n2C` (configuration not stated), the inhibition was 10.7%.
